From ChEMBL document CHEMBL4513216, “Probing the Open Global Health Chemical Diversity Library for Multistage-Active Starting Points for Next-Generation Antimalarials” (ACS Infect Dis, 2020) come the findings set out here.

Hit rate of the full screen: of about 68,000 compounds, about 2,700 (4%) showed an effect of 50% or more. What follows is part of a selection rich in strong results, with near analogues and random picks from the rest.

This test relates to Plasmodium berghei. In words: Screen against P. berghei liver stage (PbLuc), transformed with Luciferase, at 2uM. In kind it is functional, HepG2. Conditions: tested at 2 uM.
As for `COc1ccccc1C1(CNC(=O)NCc2noc(C)n2)CC1`, the INHIBITION was found to be 15.28%. As for `Cc1noc(C2CCN(Cn3cc(Cl)cn3)CC2)n1`, the INHIBITION is on record as -16.03%. `Cc1cc(C(=O)N2CCc3nc(N4CCCC4)nc(C)c3CC2)c(C)o1`: the INHIBITION is listed as 22.96%. On to `COc1cc(C(=O)O)ccc1OCC(=O)NCCc1ccccc1`, for which the INHIBITION is recorded as 10.1%. `CN(c1ccc(C(=O)NCCN2CCOCC2)c(Cl)c1)S(C)(=O)=O`: the INHIBITION amounted to 2.31%.

For the compound `CN1[C@H](Cn2cncn2)C[C@@H]2CN(Cc3cccc(C#N)c3)CC[C@@H]21`, the INHIBITION is on record as 12.3%.

Turning to `Cc1ccc(NC(=O)CNC(C)CN2CCCCC2)c(F)c1` (stereo not drawn), the INHIBITION is 64.35%.

Turning to `O=C(NCc1cccc(F)c1F)c1cc(CN2CCCC(O)C2)on1` (stereo not drawn), the INHIBITION is given as -81.33%. To `O=C(CN1CCCC(O)C1)NC(=O)NCc1cccs1` (stereo not drawn) belongs -4.29%; to `CCN(Cc1noc(CC(C)C)n1)C[C@]1(O)CCCN2CCCC[C@@H]21`, 6.33%; to `CC(C)c1noc(CS(=O)(=O)CC(=O)NCc2ccccc2)n1`, 66.33%. For `Cc1ccc(CNC(C)c2cc(F)ccc2N2CCN(C)CC2)o1` (stereo not drawn), the INHIBITION was 60.84%. With `O=C(c1cnc(-c2cccs2)s1)N1CCCC(n2cccn2)C1` (stereo not drawn), the INHIBITION came to 42.18%. As to `Cc1nc(CN(C)C)cc(N2CCCC(COc3ccc(F)cc3)C2)n1` (stereo not drawn), the INHIBITION is listed as 40.47%. To `CCc1cc(C(=O)N2Cc3ccccc3OC3(CCOCC3)C2)on1` belongs 14.05%; to `Cc1cc(C)n(C2CN(CC(O)c3cc(F)ccc3F)C2)n1` (stereo not drawn), 53.98%; to `Cc1cncc(C(=O)N2Cc3ccccc3C3(CCN(C)CC3)C2)c1`, 5.28%. For `Cc1cn(CC(=O)NC2CCN(C(=O)C3CC3)CC2)c2ccccc12`, the INHIBITION was 41.44%. As to `COc1cccc(C(=O)N2CC[C@@H]3[C@H](CC2)N(C)CCS3(=O)=O)c1`, the INHIBITION is recorded as -14.21%. As to `Cc1ccc(-c2cn(C3CCN(C(=O)[C@H]4CCCO4)CC3)nn2)cc1`, the INHIBITION came to 74.44%. On to `CCOc1ccc(C(F)(F)F)cc1NC(=O)N1CCC(C(N)=O)CC1`, for which the INHIBITION is on record as -3.17%. As for `Fc1ccc(CN2CCC3(CC2)CC(c2cccnc2)CO3)cc1` (stereo not drawn), the INHIBITION was found to be -14.21%. As to `O=C(CNC(=O)C1CCCC1)NCC(O)c1ccc2ccccc2c1` (stereo not drawn), the INHIBITION is on record as 9.78%. As for `CC(C)S(=O)(=O)N1CCCC(c2cccc(C(=O)O)c2)C1` (stereo not drawn), the figure is 49.88%. For the compound `COc1cc2c(nn1)CCN(Cc1noc(-c3ccccc3)n1)C2`, the INHIBITION came to 0.12%. To `O=C(O)c1csc(S(=O)(=O)Nc2cccc(OC(F)F)c2)c1` belongs -56.15%; to `CC(NC(=O)c1ccoc1)C(=O)N(C)Cc1ccsc1` (stereo not drawn), -56.89%. In the case of `COc1cc(NCCNC(=O)c2cc[nH]c2C)cc(OC)c1`, the INHIBITION stood at 12.43%.

In the case of `CCc1cc(CNC(=O)N(C2CC2)C(C)c2ccco2)[nH]n1` (stereo not drawn), the INHIBITION is reported as 61.42%. Consider `COc1ccccc1OCCCc1cncc(C(N)=O)c1`, for which the INHIBITION was found to be -69.92%.

For the compound `Fc1ccc(CNc2ccccc2Cn2cncn2)cc1`, the INHIBITION was 32.93%. As to `Cc1occc1C(=O)N1CCc2ncnc(-c3cnn(C)c3)c2CC1`, the INHIBITION turned out to be 23.27%. `O=C(CCCOc1ccccc1F)Nc1cc[nH]n1`: the INHIBITION is listed as -9.47%.

Turning to `CN1CCC(N(C)c2ccccc2CNCc2ccco2)CC1`, the INHIBITION is 24.6%.

In the case of `O=C(CCN1CCC(C(=O)c2cc(F)ccc2F)CC1)NC1CC1`, the INHIBITION is reported as 34.93%. For `Clc1cccc(C[C@@H]2NCCC[C@@H]2Nc2ccccc2)c1`, the INHIBITION is given as 33.95%. For `C1CC(CN2CCc3c(nnn3CC3CC3)C2COCC2CC2)C1` (stereo not drawn), the INHIBITION is on record as -38.23%. Regarding `CC(C)N1CCC(c2nc3ccc(-c4ccnn4C)cn3n2)CC1`, the INHIBITION is 51.94%.

`CCn1c(Cn2cncn2)nnc1C1CCN(C2CCNCC2)CC1`: the INHIBITION was 19.49%. To `O=C(NCCCc1ccco1)c1ccc(N2CCOCC2)cc1` belongs -89.85%; to `CN(Cc1cnccn1)CC1CCOc2ccccc2C1` (stereo not drawn), 20.76%; to `Cc1ncccc1NC(=O)C1=NOC2(CCN(Cc3nccs3)C2)C1` (stereo not drawn), 16.87%. `CN(CCc1ccncc1)C(=O)c1sccc1OC(F)F`: the INHIBITION is given as -120.22%. On to `Cc1ccc(N2CCCC(NCCS(C)(=O)=O)C2)nn1` (stereo not drawn), for which the INHIBITION was 52.6%. To `O=C(c1cscn1)N1CCC2(CN(Cc3ccoc3)C2)C1` belongs 46.87%; to `c1csc(C(CNCc2cccc3c2OCO3)N2CCOCC2)c1` (stereo not drawn), 42.62%; to `COc1ccccc1CNC1(CCO)CCOCC1`, 13.12%. As for `COC1[C@@H]2CC[C@H]1CN(c1nc(C)nc3ccsc13)C2` (stereo partly drawn), the INHIBITION is listed as -67.34%. Consider `O=C(NCC1Cn2nnc(-c3ccncc3)c2CO1)c1ccsc1` (stereo not drawn), for which the INHIBITION is listed as 31.96%. As for `COc1ccc(CC(C)(O)CNC(=O)NCc2cccs2)cc1` (stereo not drawn), the figure is 45.62%. With `CCS(=O)(=O)N1CCOC2(CCCN(c3ccccn3)C2)C1` (stereo not drawn), the INHIBITION is 29.45%.

Regarding `Cn1ccc2c(C(=O)N3CCC(C(N)=O)CC3)cccc21`, the INHIBITION is 40.31%. `Cc1noc2ncc(C(=O)N3CCCC3c3ccsc3)cc12` (stereo not drawn): the INHIBITION is on record as 60.09%.

Turning to `CC(=O)Nc1cccc(OCCNC(=O)N(C)Cc2ccncc2)c1`, the INHIBITION is recorded as -44.49%. As for `O=C(CC(F)(F)F)Nc1cc(F)ccc1OCC1CCCO1` (stereo not drawn), the figure is 56.03%; as for `Cc1cnc(N2CC[C@@H]3O[C@@H](COCc4ccccn4)CC[C@@H]32)nc1`, -7.26%. As for `CCc1nnc(CN(CC)C(=O)C2CC(=O)N(CC)C2)o1` (stereo not drawn), the figure is 6.84%. Consider `CC(C)(C)c1csc(CNC(=O)C2NCCc3[nH]cnc32)n1` (stereo not drawn), for which the INHIBITION came to 12.08%. Regarding `COc1cccc(CC(=O)N2CCc3ncnc(NC(C)C)c3CC2)c1`, the INHIBITION came out at 2.71%. As for `COc1ncccc1CNC(=O)c1csc(Br)c1`, the figure is -12.08%; as for `CCOc1ncccc1NC(=O)N1CCCN(C(=O)OC)CC1`, 12.81%; as for `O=S(=O)(NCC1(c2cccs2)CCCC1)c1cccnc1`, 58.53%.

`Cn1cc(CNc2ccc(F)c(N3CCCS3(=O)=O)c2)cn1`: the INHIBITION was 30.06%. For the compound `CCc1c(C)noc1-c1cnc(NC2CC2)nc1-c1cnc(C)cn1`, the INHIBITION came to 26.93%.

Take `COc1cc(C(C)NCc2ncccc2C)ccc1SC(F)F` (stereo not drawn): the INHIBITION is recorded as -48.24%. To `COc1cc(F)cc(NC(=O)NCc2cccc(N(C)C)n2)c1` belongs 23.92%; to `Cc1cnc(CNCc2cnc(-c3ccccc3C)s2)cn1`, 58.53%; to `COc1cccc(OC2CN(C(=O)c3ccnc(OC)c3)C2)c1`, 6.85%. In the case of `CN(CC1Cc2ccccc2CN1C)C(=O)CSc1nccn1C` (stereo not drawn), the INHIBITION was 53.61%.

`COCCNc1ncc(-c2cc(C)no2)c(-c2ccco2)n1`: the INHIBITION is -29.24%. On to `CCOCCCNC(=O)C1(C)CCC(=O)N1c1ccccc1OC` (stereo not drawn), for which the INHIBITION is -15.25%. Turning to `Cc1cc2c(N3CCC(N(C)CCc4cnn(C)c4)CC3)ncnc2s1`, the INHIBITION was determined as -15.4%. `COc1ncccc1-c1nc(-c2ccccn2)nn1C1CCS(=O)(=O)C1` (stereo not drawn): the INHIBITION is listed as 19.12%. `COC1CN(C(=O)OCC(C)C)CCC(=O)N(C)c2ccccc21` (stereo not drawn): the INHIBITION is recorded as -16.76%. To `Cc1ccc(CN2C[C@H]3CN(Cc4ccccc4Cl)CCN3C2=O)cc1` belongs 40.83%.

Turning to `N#Cc1ccc(CN2CCCN(CCCn3cncn3)CC2)cc1`, the INHIBITION stood at 65.3%. For `Cc1cc(C)c2nc(CN3CCC(C#N)CC3)cc(O)c2c1`, the INHIBITION is reported as 3.91%. On to `Clc1cc(N2CCC(N3CCCC3)CC2)nc2[nH]ccc12`, for which the INHIBITION was 25.13%. On to `COC(=O)[C@@H]1Cc2ncn(C)c2CN1S(=O)(=O)c1ccc(C)cc1`, for which the INHIBITION amounted to 6.24%. On to `CCC(=O)Nc1cccc(C(=O)NCCC2=CSC3=NCCCN23)c1`, for which the INHIBITION is -17.86%. As for `COC(CNC(=O)c1ccoc1)c1cccc(Cl)c1` (stereo not drawn), the figure is -0.15%; as for `O=C(O)CC(CC(=O)NCCc1cccs1)c1cccs1` (stereo not drawn), 17.25%. As for `CC(=O)NCCc1cc(N2CCN(C(C)=O)CC2)nc(C2CC2)n1`, the figure is 51.61%; as for `CC(Cn1cccn1)NC(=O)Nc1ccc(N(C)C)nc1` (stereo not drawn), 5.96%; as for `Cc1cnc(C)c(Oc2ccc(CN3CCCC3)cc2Cl)n1`, -9.5%. `COc1ccc(CN(Cc2cc(C)no2)C2CC2)cc1`: the INHIBITION was -16.88%. Turning to `Cc1cc(N2Cc3cnn(CCO)c3C2)nc(-c2ccccc2O)n1`, the INHIBITION is on record as 53.55%. As for `Cn1cccc1C(=O)NCc1cn2c(n1)CN(Cc1ccccn1)CC2`, the INHIBITION is given as 20.43%. Regarding `O=C(CCCn1cncn1)N1CCCC1c1nc(-c2ccccc2)no1` (stereo not drawn), the INHIBITION is 48.21%. Turning to `COCCNc1nc2c(c(NCC3CCOC3)n1)CCNCC2` (stereo not drawn), the INHIBITION is 58.53%. On to `CN(C)C(=O)CCC[S+]([O-])Cc1ccc(Cl)c(Cl)c1` (stereo not drawn), for which the INHIBITION is on record as -32.8%.

`CCc1nc(CN2CCCN(C(=O)c3cc(C)on3)CC2)cs1`: the INHIBITION is listed as -24.11%. Turning to `Cc1nc(CN(C)c2nccc(N(C)C)n2)cs1`, the INHIBITION was found to be -13.89%. As to `Cc1cccc(-c2noc(CN3CCCC(Cn4cncn4)C3)n2)c1` (stereo not drawn), the INHIBITION was determined as 54.85%. With `CC(C)C[C@H](Nc1nc(C2CCCC2)nc2c1cnn2C)C(N)=O`, the INHIBITION was 52.38%. Turning to `NC(=O)C1CCN(CCCNC(=O)Nc2nccs2)CC1`, the INHIBITION worked out at 28.14%. As to `Cc1cc(-c2nnn(CCC(N)=O)n2)ccc1F`, the INHIBITION was 5%. On to `CCN(Cc1ccc2c(c1)OCO2)S(=O)(=O)N(C)C(C)C`, for which the INHIBITION is 41.99%. In the case of `O=C1N(Cc2ccccn2)C[C@H]2CN(C3CCOCC3)CCN12`, the INHIBITION is -8.59%. Take `CCc1ccc(C2CC(=O)Nc3c2c(=O)n(C)c2ncnn32)cc1` (stereo not drawn): the INHIBITION was determined as 56.21%. To `CCC(CNC(=O)CCn1cncn1)N1CCc2ccccc2C1` (stereo not drawn) belongs 60%.

Consider `CC(C)NC(=O)N1CCC(c2nnc3n2CCNC3)CC1`, for which the INHIBITION is listed as 13.28%. Regarding `CC(C)C(=O)N1CCCC1C(=O)Nc1cc(C(F)(F)F)ccc1F` (stereo not drawn), the INHIBITION is listed as 13.92%.

For `CCn1c(CN2CCCC2)nnc1C1CCN(Cc2cccnc2)CC1`, the INHIBITION is recorded as -35.07%. As for `CCN(Cc1noc(C)n1)C(=O)CC1C(=O)NCCN1CC(C)(C)C` (stereo not drawn), the figure is 55.84%.

Regarding `CCN1CCC(CC(=O)NCc2nc(C)cc(C)n2)CC1`, the INHIBITION amounted to -28.09%. Regarding `O=C(NCCN1CCCCC1)c1scnc1Cl`, the INHIBITION is given as -9.66%. As for `O=C(O)CCC(=O)N1CCN(CC2CC2)c2ncccc2C1`, the INHIBITION amounted to 18.6%.
